Marburg entry = inhibitors of Marburg virus binding or entry into cells; Marburg virus pseudotype entry/binding inhibition, cell-based; Potency, µM (series often up to 49.2 µM), without a hit: top-dose activity change, negative = inhibition, usual class: inhibitors; 6.5% of 18,000 active; AID 720532
LASV entry inh = Lassa virus entry inhibition. 4.1% of 18,000 active. Potency, µM (highest dose often 49.2 µM), without a hit: at the highest dose activity change, negative = inhibition, most hits filed as inhibitors. Lassa virus pseudotyped entry inhibition, cell-based qHTS
Numbers without * were called inactive; ? = inconclusive; . = not tested or not shown; ! = not active in a repeat; [ ] = remark or other dose. Most compounds without a hit are left out; they make up all but 8% or so of the library. Calls come from the whole dose curve; tested in HEK293 cells. % is set by controls: 0 for no effect and ±100 for the full control effect; potency is the fitted concentration of half-maximal effect.

SMILES	Marburg entry	LASV entry inh
O=C(OCc1cn([C@@H]2CN(CC3CCCCC3)[C@@H](c3ccccc3)C[C@@H]2O)nn1)c1ccccc1	-28%	.
CC(C)(C)c1cc(O)ccc1O	13µM*!	14µM*!
O=[N+]([O-])c1ccc2c(c1)S(=O)(=O)C=C2	6.3µM*	11µM*
COc1ccc(CN2CCCC(c3nc(-c4ccncc4)ncc3-c3ccccc3)C2)c(OC)c1OC (centres undefined)	?	-15%
C#C[C@]1(O)CC[C@H]2[C@@H]3CCC4=CCCC[C@@H]4[C@H]3C(=C)C[C@@]21CC	-12%	-26%
C[C@]12O[C@@H]1[C@@H](O)C(Br)=C(CO)[C@@H]2O	52%[8.59 µM]	3%[8.59 µM]
CN1C/C(=C/c2ccc(B(O)O)cc2)C(=O)/C(=C/c2ccc(B(O)O)cc2)C1	6.3µM*	13µM*
COc1ccc([C@]23Cc4ccccc4[C@H](O2)C2=C(O3)C(=O)c3ccccc3C2=O)cc1	11%[8.59 µM]	5%[8.59 µM]
CC12C=C(C=Cc3ccc(Br)cc3)C(C)(C1)C(c1ccc(Br)cc1)CC2=O (centres undefined)	-26%[8.59 µM]	.
COc1ccc2cc(CNCc3ccccc3C(F)(F)F)c(N3CCCC(CO)C3)nc2c1 (centres undefined)	1%	-25%
CC(=O)C1=C(C)N(Cc2ccco2)C(=O)NC1c1ccccc1 (centres undefined)	-1%[8.59 µM]	5%[8.59 µM]
C[C@H]1CC[C@@H]2[C@@H](C)[C@H]3[C@H](C[C@H]4[C@@H]5CC=C6CC(O[C@@H]7O[C@H](CO)[C@H](O)[C@H](O[C@@H]8O[C@H](CO)[C@@H](O)[C@H](O)[C@H]8O)[C@H]7O[C@H]7O[C@@H](C)[C@H](O)[C@@H](O)[C@H]7O)CC[C@]6(C)[C@H]5CC[C@]34C)N2C1 (some centres undefined)	16µM*	32µM*
CC(=O)C1=C(C)N(Cc2ccccc2)C(=O)NC1c1ccco1 (centres undefined)	2%[8.59 µM]	.
CN(C)CCc1c[nH]c2ccc(O)cc12	-13%	-9%
Cn1c2ccccc2c2c3c(c4c5ccccc5n(CCC#N)c4c21)CNC3=O	?	11µM*
O=C(Cn1cc(COc2ccc(-c3ccc(Br)cc3)cc2)nn1)c1ccc(O)cc1	-8%	.
COc1cccc([C@@H]2Oc3ccc(OC)cc3C[C@@H]2OC(=O)N[C@H]2CCCc3ccccc32)c1	3%[8.59 µM]	-1%[8.59 µM]
Cc1ccc(/C=C2/CNC/C(=C\c3ccc(C)cc3)C2=O)cc1	3.5µM*	11µM*
Oc1ccc(/C=C\c2cc(O)cc(O)c2)cc1	11µM*	10µM*
CC(C)CC1C(=O)N2CCCC2C2(O)O[C@@](NC(=O)C3C=C4c5cccc6[nH]c(Br)c(c56)CC4N(C)C3)(C(C)C)C(=O)N12 (some centres undefined)	10µM*	?
COC(=O)[C@@]1(C=C2c3ccccc3[C@@H](OC)[C@@H]2C)[C@@H]2Oc3ccccc3[C@@H]21	0%[8.59 µM]	.
CCS(=O)(=O)NCc1c(C)ncc2c1CCN(C(=O)c1csc(-c3cccs3)n1)C2	4%	-23%
O=C1OC2(CCCCC2)CC2=C1[C@H]1O[C@](c3ccsc3)(Cc3c1ccc1ccccc31)O2	2%[8.59 µM]	6%[8.59 µM]
c1ccc2c(c1)CCCC2C1=NCCN1 (centres undefined)	1%	2%
CC(C)(O)C1O[C@H]2CC[C@@]3(C)[C@@](O)(CC[C@H]4Cc5c([nH]c6ccccc56)[C@@]43C)C2=CC1=O (some centres undefined)	?	32µM*!
SMILES	Marburg entry	LASV entry inh
CC[C@]1(O)CC(O[C@@H]2CC(N(C)C)C(O)C(C)O2)c2c(cc3c(c2O)C(=O)c2c(O)cccc2C3=O)C1C(=O)OC (some centres undefined)	20µM*	-26%
N[C@H](C(=O)O)c1ccc(O)c(C(=O)O)c1	11%	-3%
Cc1cc(C)cc([C@H]2C[C@]34CN(Cc5ccccc5)[S+](=O)([O-])[C@@H]3C[C@@H]2O4)c1	-15%	-20%
COc1ccc2cc(CCC(C)=O)ccc2c1	54%[17.8 µM]	50%[17.8 µM]
CC(C)[C@@]1(NC(=O)[C@@H]2C[C@H]3c4cccc5[nH]cc(c45)C[C@@H]3N(C)C2)O[C@@]2(O)[C@H]3CCCN3C(=O)[C@H](Cc3ccccc3)N2C1=O	22µM*!	-17%
O=C(OCc1cn([C@@H]2CN(C(=O)c3cccs3)[C@@H](c3ccc(Cl)cc3)C[C@@H]2O)nn1)c1ccccc1	-8%	4%
C[C@H](Cc1ccccc1)Nc1ncnc2c1ncn2[C@@H]1O[C@H](CO)[C@@H](O)[C@H]1O	35%	13%
C[C@H]1O[C@@H](O[C@H]2[C@@H](O)C[C@H](O[C@H]3[C@@H](O)C[C@H](O[C@H]4CC[C@@]5(C)[C@H](CC[C@@H]6[C@@H]5CC[C@]5(C)[C@@H](C7=CC(=O)OC7)CC[C@]65O)C4)O[C@@H]3C)O[C@@H]2C)C[C@H](O)[C@@H]1O	0.089µM*	?
COc1ccc2[nH]cc(CCN(C)C)c2c1	-13%	1%
C[C@@H]1C=CCC(=O)N[C@@H](c2ccccc2)[C@H](C)C=CCC(=O)N[C@@H]1c1ccccc1	12%[8.59 µM]	-1%[8.59 µM]
COC1=C(C(=O)c2ccccc2)C(=O)[C@@]2(CC=C(C)C)CC(C#N)C[C@@]1(CC=C(C)C)C2=O (some centres undefined)	-16%[8.59 µM]	?
Cc1ccc(CN2C=CCCS2(=O)=O)cc1	4%	-9%
Cc1cc2c(c(=O)o1)[C@H]1O[C@](c3ccsc3)(Cc3cc(C#N)ccc31)O2	?	-9%[8.59 µM]
COC(=O)CC=C[C@@H](C)[C@@H](C=NO[C@@H](C)c1cn([C@H](CO)Cc2ccccc2)nn1)NS(=O)(=O)c1ccc(C)cc1	-13%[8.59 µM]	.
CC(CCN1CCCc2nc(C)c(C)cc21)=NO[C@@H](C)c1cc(-c2c(C)cc(C)cc2C)no1	-9%[8.59 µM]	11%[8.59 µM]
